Measured values: the supplement of paper PMC4466140

target: AgAbp1; assay: SPOT peptide array binding signal intensity (averaged, normalized) (arbitrary units (background-subtracted, floor 0; scale differs between SH3 domains)); higher = stronger binding of the SH3 domain to the peptide
Outline: (§1)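 To measure binding, SH3 domains from four yeast species were fused to GST, expressed in E. coli BL21(DE3) and purified on glutathione Sepharose. Each domain was incubated at 10 μg/ml overnight at 4°C on cellulose membranes with synthetic 15-mer peptides whose cysteines were replaced by serines. Anti-GST antibody, an HRP anti-mouse secondary and luminol were used for detection, and images were quantified with Genespotter. Reported binding signal is normalized, background-subtracted spot intensity averaged over replicates, in arbitrary units that differ between domains.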

Binder | SPOT peptide array binding signal intensity
QPPLPSSAPPIPTSH | ≤ 0

target: AgBbc1; assay: as above
Outline: as §1

Binder | SPOT peptide array binding signal intensity
QPPLPSSAPPIPTSH | ≤ 0

target: AgBem1-D1; assay: as above
Outline: as §1

Binder | SPOT peptide array binding signal intensity
QPPLPSSAPPIPTSH | ≤ 0

target: AgBzz1-D1; assay: as above
Outline: as §1

Binder | SPOT peptide array binding signal intensity
QPPLPSSAPPIPTSH | 35

target: AgBzz1-D2; assay: as above
Outline: as §1

Binder | SPOT peptide array binding signal intensity
QPPLPSSAPPIPTSH | ≤ 0

target: AgCyk3; assay: as above
Outline: as §1

Binder | SPOT peptide array binding signal intensity
QPPLPSSAPPIPTSH | ≤ 0

target: AgFus1; assay: as above
Outline: as §1

Binder | SPOT peptide array binding signal intensity
QPPLPSSAPPIPTSH | ≤ 0

target: AgHof1; assay: as above
Outline: as §1

Binder | SPOT peptide array binding signal intensity
QPPLPSSAPPIPTSH | ≤ 0

target: AgHse1; assay: as above
Outline: as §1

Binder | SPOT peptide array binding signal intensity
QPPLPSSAPPIPTSH | ≤ 0

target: AgLsb1; assay: as above
Outline: as §1

Binder | SPOT peptide array binding signal intensity
QPPLPSSAPPIPTSH | ≤ 0

target: AgLsb4; assay: as above
Outline: as §1

Binder | SPOT peptide array binding signal intensity
QPPLPSSAPPIPTSH | ≤ 0

target: AgMyo5; assay: as above
Outline: as §1

Binder | SPOT peptide array binding signal intensity
QPPLPSSAPPIPTSH | 1730

target: AgNbp2; assay: as above
Outline: as §1

Binder | SPOT peptide array binding signal intensity
QPPLPSSAPPIPTSH | ≤ 0

target: AgRvs167; assay: as above
Outline: as §1

Binder | SPOT peptide array binding signal intensity
QPPLPSSAPPIPTSH | ≤ 0

target: AgSho1; assay: as above
Outline: as §1

Binder | SPOT peptide array binding signal intensity
QPPLPSSAPPIPTSH | ≤ 0

target: AgSla1-D1-D2; assay: as above
Outline: as §1

Binder | SPOT peptide array binding signal intensity
QPPLPSSAPPIPTSH | ≤ 0

target: AgSla1-D3; assay: as above
Outline: as §1

Binder | SPOT peptide array binding signal intensity
QPPLPSSAPPIPTSH | ≤ 0

target: CaAbp1-D1; assay: as above
Outline: as §1

Binder | SPOT peptide array binding signal intensity
QPPLPSSAPPIPTSH | ≤ 0

target: CaAbp1-D2; assay: as above
Outline: as §1

Binder | SPOT peptide array binding signal intensity
QPPLPSSAPPIPTSH | ≤ 0

target: CaBbc1; assay: as above
Outline: as §1

Binder | SPOT peptide array binding signal intensity
QPPLPSSAPPIPTSH | ≤ 0

target: CaBem1-D1; assay: as above
Outline: as §1

Binder | SPOT peptide array binding signal intensity
QPPLPSSAPPIPTSH | 8.5

target: CaBzz1-D1; assay: as above
Outline: as §1

Binder | SPOT peptide array binding signal intensity
QPPLPSSAPPIPTSH | ≤ 0

target: CaBzz1-D2; assay: as above
Outline: as §1

Binder | SPOT peptide array binding signal intensity
QPPLPSSAPPIPTSH | 2.5

target: CaCyk3; assay: as above
Outline: as §1

Binder | SPOT peptide array binding signal intensity
QPPLPSSAPPIPTSH | ≤ 0

target: CaFus1; assay: as above
Outline: as §1

Binder | SPOT peptide array binding signal intensity
QPPLPSSAPPIPTSH | ≤ 0

target: CaHof1; assay: as above
Outline: as §1

Binder | SPOT peptide array binding signal intensity
QPPLPSSAPPIPTSH | ≤ 0

target: CaHse1; assay: as above
Outline: as §1

Binder | SPOT peptide array binding signal intensity
QPPLPSSAPPIPTSH | ≤ 0

target: CaLsb1; assay: as above
Outline: as §1

Binder | SPOT peptide array binding signal intensity
QPPLPSSAPPIPTSH | ≤ 0

target: CaLsb4; assay: as above
Outline: as §1

Binder | SPOT peptide array binding signal intensity
QPPLPSSAPPIPTSH | ≤ 0

target: CaMyo5; assay: as above
Outline: as §1

Binder | SPOT peptide array binding signal intensity
QPPLPSSAPPIPTSH | 510

target: CaNbp2; assay: as above
Outline: as §1

Binder | SPOT peptide array binding signal intensity
QPPLPSSAPPIPTSH | ≤ 0

target: CaRvs167; assay: as above
Outline: as §1

Binder | SPOT peptide array binding signal intensity
QPPLPSSAPPIPTSH | ≤ 0

target: CaRvs167-3; assay: as above
Outline: as §1

Binder | SPOT peptide array binding signal intensity
QPPLPSSAPPIPTSH | 0.5

target: CaSho1; assay: as above
Outline: as §1

Binder | SPOT peptide array binding signal intensity
QPPLPSSAPPIPTSH | ≤ 0

target: CaSla1-D1-D2; assay: as above
Outline: as §1

Binder | SPOT peptide array binding signal intensity
QPPLPSSAPPIPTSH | ≤ 0

target: CaSla1-D3; assay: as above
Outline: as §1

Binder | SPOT peptide array binding signal intensity
QPPLPSSAPPIPTSH | ≤ 0

target: ScAbp1; assay: as above
Outline: as §1

Binder | SPOT peptide array binding signal intensity
QPPLPSSAPPIPTSH | ≤ 0

target: ScBbc1; assay: as above
Outline: as §1

Binder | SPOT peptide array binding signal intensity
QPPLPSSAPPIPTSH | ≤ 0

target: ScBem1-D1; assay: as above
Outline: as §1

Binder | SPOT peptide array binding signal intensity
QPPLPSSAPPIPTSH | ≤ 0

target: ScBzz1-D1; assay: as above
Outline: as §1

Binder | SPOT peptide array binding signal intensity
QPPLPSSAPPIPTSH | ≤ 0

target: ScBzz1-D2; assay: as above
Outline: as §1

Binder | SPOT peptide array binding signal intensity
QPPLPSSAPPIPTSH | ≤ 0

target: ScCyk3; assay: as above
Outline: as §1

Binder | SPOT peptide array binding signal intensity
QPPLPSSAPPIPTSH | ≤ 0

target: ScFus1; assay: as above
Outline: as §1

Binder | SPOT peptide array binding signal intensity
QPPLPSSAPPIPTSH | ≤ 0

target: ScHof1; assay: as above
Outline: as §1

Binder | SPOT peptide array binding signal intensity
QPPLPSSAPPIPTSH | ≤ 0

target: ScHse1; assay: as above
Outline: as §1

Binder | SPOT peptide array binding signal intensity
QPPLPSSAPPIPTSH | ≤ 0

target: ScLsb1; assay: as above
Outline: as §1

Binder | SPOT peptide array binding signal intensity
QPPLPSSAPPIPTSH | ≤ 0

target: ScLsb2; assay: as above
Outline: as §1

Binder | SPOT peptide array binding signal intensity
QPPLPSSAPPIPTSH | ≤ 0

target: ScLsb3; assay: as above
Outline: as §1

Binder | SPOT peptide array binding signal intensity
QPPLPSSAPPIPTSH | ≤ 0

target: ScLsb4; assay: as above
Outline: as §1

Binder | SPOT peptide array binding signal intensity
QPPLPSSAPPIPTSH | ≤ 0

target: ScMyo3; assay: as above
Outline: as §1

Binder | SPOT peptide array binding signal intensity
QPPLPSSAPPIPTSH | 2510

target: ScMyo5; assay: as above
Outline: as §1

Binder | SPOT peptide array binding signal intensity
QPPLPSSAPPIPTSH | 1600

target: ScNbp2; assay: as above
Outline: as §1

Binder | SPOT peptide array binding signal intensity
QPPLPSSAPPIPTSH | ≤ 0

target: ScPex13; assay: as above
Outline: as §1

Binder | SPOT peptide array binding signal intensity
QPPLPSSAPPIPTSH | ≤ 0

target: ScRvs167; assay: as above
Outline: as §1

Binder | SPOT peptide array binding signal intensity
QPPLPSSAPPIPTSH | ≤ 0

target: ScSho1; assay: as above
Outline: as §1

Binder | SPOT peptide array binding signal intensity
QPPLPSSAPPIPTSH | ≤ 0

target: ScSla1-D1-D2; assay: as above
Outline: as §1

Binder | SPOT peptide array binding signal intensity
QPPLPSSAPPIPTSH | ≤ 0

target: ScSla1-D3; assay: as above
Outline: as §1

Binder | SPOT peptide array binding signal intensity
QPPLPSSAPPIPTSH | ≤ 0

target: SpAbp1-D1; assay: as above
Outline: as §1

Binder | SPOT peptide array binding signal intensity
QPPLPSSAPPIPTSH | 2.5

target: SpBbc1; assay: as above
Outline: as §1

Binder | SPOT peptide array binding signal intensity
QPPLPSSAPPIPTSH | 4.25

target: SpBzz1-D1; assay: as above
Outline: as §1

Binder | SPOT peptide array binding signal intensity
QPPLPSSAPPIPTSH | ≤ 0

target: SpBzz1-D2; assay: as above
Outline: as §1

Binder | SPOT peptide array binding signal intensity
QPPLPSSAPPIPTSH | ≤ 0

target: SpCyk3; assay: as above
Outline: as §1

Binder | SPOT peptide array binding signal intensity
QPPLPSSAPPIPTSH | ≤ 0

target: SpHof1; assay: as above
Outline: as §1

Binder | SPOT peptide array binding signal intensity
QPPLPSSAPPIPTSH | ≤ 0

target: SpHof1-2; assay: as above
Outline: as §1

Binder | SPOT peptide array binding signal intensity
QPPLPSSAPPIPTSH | ≤ 0

target: SpHof1-3; assay: as above
Outline: as §1

Binder | SPOT peptide array binding signal intensity
QPPLPSSAPPIPTSH | ≤ 0

target: SpHse1; assay: as above
Outline: as §1

Binder | SPOT peptide array binding signal intensity
QPPLPSSAPPIPTSH | 17.5

target: SpLsb1; assay: as above
Outline: as §1

Binder | SPOT peptide array binding signal intensity
QPPLPSSAPPIPTSH | ≤ 0

target: SpLsb4; assay: as above
Outline: as §1

Binder | SPOT peptide array binding signal intensity
QPPLPSSAPPIPTSH | ≤ 0

target: SpMyo1; assay: as above
Outline: as §1

Binder | SPOT peptide array binding signal intensity
QPPLPSSAPPIPTSH | 1080

target: SpNbp2; assay: as above
Outline: as §1

Binder | SPOT peptide array binding signal intensity
QPPLPSSAPPIPTSH | ≤ 0

target: SpPex13; assay: as above
Outline: as §1

Binder | SPOT peptide array binding signal intensity
QPPLPSSAPPIPTSH | 1

target: SpRvs167; assay: as above
Outline: as §1

Binder | SPOT peptide array binding signal intensity
QPPLPSSAPPIPTSH | ≤ 0

target: SpSla1-D1-D2; assay: as above
Outline: as §1

Binder | SPOT peptide array binding signal intensity
QPPLPSSAPPIPTSH | ≤ 0

target: SpSla1-D3; assay: as above
Outline: as §1

Binder | SPOT peptide array binding signal intensity
QPPLPSSAPPIPTSH | 3.5
